Shown are actives, neighbours in structure and some others; about 10% of the full set was active somewhere.
G9a inh – blocks human histone lysine methyltransferase G9a; Q96KQ7; G9a H3K9 monomethylation, AlphaScreen, 2 h; Potency, µM (titrated, usually from 102 µM), inactives show top-dose activity, negative = inhibition, most hits filed as inhibitors; 350,000 tested, 8.8% active; note: % is set by controls: 0 for no effect and ±100 for the full control effect; nearly all actives have a fitted effect of over 75% in size
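G9a (20 nM) preincubated 15 min RT with compounds, then 500 nM biotinylated H3K9 peptide and 20 uM SAM added; 2 h RT reaction. Monomethyl-H3K9 product detected by AlphaScreen with anti-H3K9me1 antibody, streptavidin donor and anti-rabbit IgG acceptor beads.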
HP1b binding inh – inhibitors of HP1-beta chromodomain binding to methylated histone tails | P83916 | AlphaScreen HP1-beta / biotin-H3K9me3 peptide binding | Potency, µM (top dose mostly 114 µM), inactives show at the top dose activity change, negative = inhibition, actives largely listed as inhibitors | 390,000 tested, 0.56% active | AID 540317; note: nearly all actives have a fitted effect of over 70% in size
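HP1-beta protein (50 nM final) preincubated 30 min at room temperature with biotinylated H3(1-18)K9me3 peptide (50 nM) in PBS pH 7.4, 0.01% Tween-20, then compound added for 30 min. AlphaScreen streptavidin donor/nickel chelate acceptor beads (10 ug/mL final), 30 min dark, luminescence read.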
GLS inh – glutaminase GLS (human) inhibition; GLS enzymatic activity, qHTS titration; Potency, µM (doses to about 45.5 µM), for the others: at the top dose activity change, negative = inhibition, hits mostly inhibitors; 410,000 tested, 0.21% active; AID 624170; note: % is set by controls: 0 for no effect and ±100 for the full control effect
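Glutamate formation by hKGA was monitored fluorometrically using coupled glutamate oxidase, HRP and Amplex Red. Substrate was added as 1 mM L-glutamine solution; incubation was 30 min at RT after an initial read.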
BAZ2B block – BAZ2B (human) inhibition; AlphaScreen BAZ2B-H3K14Ac peptide displacement; Potency, µM (highest dose often 114 µM), without a hit: at the top dose activity change, negative = inhibition, most hits filed as inhibitors; 360,000 tested, 4.4% active; note: % is set by controls: 0 for no effect and ±100 for the full control effect; nearly all actives have a fitted effect of over 60% in size
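AlphaScreen displacement of biotin-H3(5-23)K14Ac peptide (50 nM final) from BAZ2B (50 nM final) in PBS pH 7.4, 0.01% Tween-20; complex preformed 30 min RT, then compounds (top 110 uM) 30 min RT, beads 20 min dark.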
JMJD2A Tudor – blocks the human JMJD2A Tudor domain. O75164. Potency, µM (titrated, usually from 114 µM), without a hit: top-dose activity change, negative = inhibition, actives largely listed as inhibitors. AlphaScreen JMJD2A-Tudor / H3K4me3 peptide binding. 390,000 tested, 4.4% active; note: % is set by controls: 0 for no effect and ±100 for the full control effect; nearly all actives have a fitted effect of over 50% in size
Target sequence (O75164 whole entry, looked up, the tested form may be a part): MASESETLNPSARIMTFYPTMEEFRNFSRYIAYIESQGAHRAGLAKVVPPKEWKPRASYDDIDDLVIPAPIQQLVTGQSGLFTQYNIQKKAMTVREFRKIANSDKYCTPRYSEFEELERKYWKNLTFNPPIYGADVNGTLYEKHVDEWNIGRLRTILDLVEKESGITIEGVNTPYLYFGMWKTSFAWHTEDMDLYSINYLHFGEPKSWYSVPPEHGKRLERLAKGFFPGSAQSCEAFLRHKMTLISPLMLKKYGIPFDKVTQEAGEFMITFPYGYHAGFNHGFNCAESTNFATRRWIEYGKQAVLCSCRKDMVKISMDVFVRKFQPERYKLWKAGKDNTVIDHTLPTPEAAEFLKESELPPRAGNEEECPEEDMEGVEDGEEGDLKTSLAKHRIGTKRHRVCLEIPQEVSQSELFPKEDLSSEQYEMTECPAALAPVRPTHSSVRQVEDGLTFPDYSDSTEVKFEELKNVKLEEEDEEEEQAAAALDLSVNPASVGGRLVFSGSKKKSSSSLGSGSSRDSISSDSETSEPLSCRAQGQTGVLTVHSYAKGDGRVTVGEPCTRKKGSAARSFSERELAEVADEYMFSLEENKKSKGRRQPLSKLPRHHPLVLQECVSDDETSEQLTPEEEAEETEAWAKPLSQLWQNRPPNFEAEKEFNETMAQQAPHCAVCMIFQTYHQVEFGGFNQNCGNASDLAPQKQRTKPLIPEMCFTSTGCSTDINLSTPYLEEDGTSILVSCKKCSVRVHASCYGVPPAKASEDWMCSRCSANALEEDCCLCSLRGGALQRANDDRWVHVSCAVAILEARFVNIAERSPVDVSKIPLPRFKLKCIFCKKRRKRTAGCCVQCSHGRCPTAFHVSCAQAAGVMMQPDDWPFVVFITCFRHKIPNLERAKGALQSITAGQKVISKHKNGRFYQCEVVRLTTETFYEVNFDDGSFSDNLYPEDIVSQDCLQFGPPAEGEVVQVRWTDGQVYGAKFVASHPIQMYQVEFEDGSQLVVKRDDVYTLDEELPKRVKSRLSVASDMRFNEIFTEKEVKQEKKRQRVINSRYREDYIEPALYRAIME
An asterisk follows results filed as active; ? = inconclusive; nt = no result given; ! = not active in a repeat; [ ] = dose if it differs, or a comment. Calls come from the whole dose curve; as a rule, active = well fitted curve in the direction sought with a large enough effect; inconclusive = small, poorly fitted or top-dose-only effect, or another doubt; inactive = no such curve, though single readings can be large; an effect the other way counts as inactive or inconclusive. Potency is the fitted concentration of half-maximal effect.

SMILES	G9a inh	HP1b binding inh	GLS inh	BAZ2B block	JMJD2A Tudor
O=C1C(=O)c2ccccc2-c2ccccc21	?	20%	-8%	?	-26%
Cc1ccc(-n2c(O)c(/C=N/NC(=O)c3ccncc3)c(=O)[nH]c2=O)cc1	?	37%	5%	50µM*	?
NC(=O)C[N+]1(CC#CC(O)(c2ccccc2)c2ccccc2)CCCC1	35µM*	22%	1%	-3%	32µM*
CC(C)CNC(=O)/C=C/C=C/CCCCCC/C=C/c1ccc2c(c1)OCO2	nt	18%	-2%	nt	-16%
CN1C[C@H](CNC(=O)OCc2ccccc2)C[C@@H]2c3cccc4c3c(cn4C)C[C@H]21	24µM*!	-1%	-7%	45µM*	?
COC12c3ccccc3-c3ccccc3C1C(C(=O)O)C2C(=O)O (centres undefined)	nt	nt	18µM*	nt	nt
O=C1NC(=S)NC(=O)C1=Cc1ccc(OCC(=O)N2CCCC2)cc1	14µM*	?	?	?	45µM*
CCOC(=O)[C@]12Cc3ccc(C)cc3[C@H]1N(C1CCCCC1)C(=O)c1cc(OC)ccc12	nt	nt	116%	nt	nt
C[C@]12CCC3C(CC[C@H]4C[C@@H](O)CC[C@]34C)[C@H]1C=CC2=O (some centres undefined)	nt	19%	-10%	nt	-4%
N/C(=N\[N+](=O)[O-])N1CCN(C(=O)Oc2ccccc2)CC1	17%	34%	4%	1%	0%
Cc1ccc(C=C2C(Cl)=C(Cl)C(Cl)=C2Cl)cc1	8.9µM*	16µM*	-15%	20µM*	14µM*
O=C(/C=C/c1ccc(Br)cc1)NC(=S)N1C[C@H]2C[C@H](C1)c1cccc(=O)n1C2	50µM*	11%	2%	-11%	-31%
O=C(O)CCn1cc(C=C2C(=O)NC(=O)NC2=O)c(-c2cc3ccccc3oc2=O)n1	?	19%	0%	?	-12%
Cc1ccc2c(c1)C1CN(C)CCC1N2C(=O)c1ccc(Br)o1 (centres undefined)	79µM*	5%	5%	-6%	-9%
O=S(=O)(NC1CN2CCC1CC2)c1ccc(Cl)cc1 (centres undefined)	-17%	-4%	-3%	7%	-12%
Oc1ccc2ccccc2c1CN1CC=C(c2ccccc2)CC1	45µM*	51%	-22%	-15%	-2%[57.1 µM]
O=C(Nc1ccc(Cl)c(Cl)c1)c1ccco1	nt	35%	-1%	?	7%
Cc1c(N=Nc2c(O)[nH]c(=O)[nH]c2=O)c(=O)n(-c2ccccc2)n1C	?	67%	44%	3.2µM*	13µM*
CCCCn1c(O)c(/C=N/N2CCOCC2)c(=O)[nH]c1=S	45µM*	50%	16%	-19%	8%
C=C(C=O)CC1CC(O)[C@]2(C)OC3C[C@@H]4OC5C[C@]6(C)O[C@]7(C)CCC8OC9C[C@]%10(C)OC(/C(C)=C\CO)C(O)CC%10OC9CC(C)C8OC7CC6O[C@]5(C)C/C=C\C4OC3CC2O1 (some centres undefined)	-8%[2.33 µM]	21%	5%	-1%	-7%
C[C@]12CCC3C(CCC4=CC(=O)CC[C@@H]43)C1CCC2O (some centres undefined)	nt	nt	-14%	nt	nt
CC1(C)CC(=O)C(C=NCCN2CCN(C(=O)Cc3ccc(F)cc3)CC2)=C(O)C1	35µM*	56%	-2%	7%	-7%
FC(F)(F)c1cccc(N2CCNCC2)c1	26%[59 µM]	nt	nt	-3%	nt
CN1CCN(C(=O)Cc2ccccc2)CC1	-1%	65%	4%	-8%	-7%
COc1ccc(-c2oc(=O)n(C)c2-c2ccc(OC)cc2)cc1	-14%	0%	-4%	32µM*	?
SMILES	G9a inh	HP1b binding inh	GLS inh	BAZ2B block	JMJD2A Tudor
CCn1c(C)[n+](CC(O)COCC2CC=CCC2)c2ccccc21 (centres undefined)	10µM*	13%	-4%	-1%	?
CN(C)S(=O)(=O)c1cc(NC(=O)C[N+]23CCN(CC2)CC3)ccc1Cl	-3%[59 µM]	25%	-3%	7%	-13%
Cc1cc(OCC(=O)N[C@H](C(=O)O)c2ccccc2)c2c3c(c(=O)oc2c1)CCC3	79µM*	-6%	16%	-3%	?
COC(=O)C1=C(c2ccc3ccccc3c2)C[C@@H]2CC[C@H]1N2C(=O)NC1CC1	14%[2.33 µM]	44%	-5%	3%	-9%
CCN[C@@H](C)Cc1ccccc1	nt	nt	-11%[99.4 µM]	nt	nt
COc1cc(OC)c2c(c1)O[C@@H](c1ccc(OC)c(OC)c1)[C@H](O)C2	-12%[0.501 µM]	23%	1%	8%	-20%
Cc1c(C(=O)N2CCC3(CC2)OCCO3)oc2ccc(S(=O)(=O)N3CCCCC3)cc12	9%	37%	0%	0%	-11%
Cc1cccc(N2C(=O)NC(=O)/C(=C\c3cccn3-c3ccc(Cl)cc3)C2=O)c1	24%[0.501 µM]	28%	-8%	4%	-10%
CCC(=Nc1ccc(Cc2ccncc2)cc1)c1c(O)n(C)c(=O)n(C)c1=O	79µM*	20%	13%	-6%	-9%
CN1CC[C@@]2(C)c3cc(O)ccc3N(C)[C@@H]12	nt	?	?	nt	4µM*!
COc1ccc2c(c[n+](C)c3c4cc5c(cc4ccc23)OCO5)c1OC	17µM*	nt	nt	nt	nt
COc1ccc(C(c2nnnn2-c2ccc(OC)cc2)N2CCC(n3c(=O)[nH]c4ccccc43)CC2)cc1 (centres undefined)	nt	nt	5%	nt	nt
CC(C)(C)c1ccc(O)c(N=Cc2c(O)ccc3ccccc23)c1	8.9µM*	30%	15%	40µM*	?
CCOC(=O)c1ccc2c(c1)n(CCO)c(C)[n+]2CC	35µM*	19%	11%	10%	50µM*
O=[N+]([O-])c1cccc(CN2CC=C(c3ccc(F)cc3)CC2)c1	?	-15%	7%	?	?
NC(Cc1ccc(N(CCCl)CCCl)cc1)C(=O)O (centres undefined)	11µM*!	nt	nt	nt	nt
CCOC(=O)C(O)(c1ccc(N=c2ccccn2C)cc1)C(F)(F)F (centres undefined)	-5%	31%	-1%	-12%	-13%
Cc1ccc(-c2cn3c(=S)[nH]nc3s2)cc1	1µM*	71µM*	-22%	79µM*	0.71µM*
CN1CC2([N+](=O)[O-])CC=C(Cl)C([N+](=O)[O-])(C1)C2 (centres undefined)	-21%	35%	5%	-36%	-2%
Cc1cc(OC(C)C(=O)NCc2cccnc2)c2c3c(c(=O)oc2c1)CCC3 (centres undefined)	37%	95%	-20%	-8%	89µM*
CCCCC(=O)Nc1c(C(=O)N2CCN(c3ccccc3F)CC2)oc2ccccc12	?	21%	2%	-15%	-17%
CSCCC(c1nnnn1C1CCCC1)N1CCC2(CC1)C(=O)NCN2c1ccccc1 (centres undefined)	nt	nt	15%	nt	nt
CCCN1CCCC2Cc3[nH]ncc3CC21 (centres undefined)	50µM*	nt	nt	nt	nt
